This is a sample that favours compounds with a hit; in the whole collection about 21% have one here.
NS1 function inh: inhibitors of influenza NS1 protein function | Potency, µM (highest dose often 46.1 µM), for inactives: at the highest dose activity, positive = more growth | actives 0.4% (n = 270,000); note: potency is the fitted concentration of half-maximal effect; actives are rising curves; nearly all actives have a fitted effect of over 50% in size
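Recovery from NS1-induced slow growth read by OD600 in budding yeast switched to galactose assay medium (pH 6.0, -URA) at 1:100 dilution. Compound 23 nl per well; the matching strain lacking NS1 serves as control.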
Shiga inhibitor: inhibitors of Shiga toxin in Vero cells. Vero cells, Shiga toxin protein synthesis inhibition reporter. inhibition, % at 38.7 µM. actives 9.2% (n = 290,000). AID 2315; in the data active = inhibition mostly above about 28%, no sharp cut-off; inactive = mostly below about 43%; note: 0% is about no effect
Pf growth 48h: inhibits P. falciparum growth in the first generation, 48 h; P. falciparum luciferase growth in erythrocytes, 48 h; Potency, µM (highest dose often 28.7 µM), for the others: top-dose activity change, negative = inhibition, actives largely listed as inhibitors; actives 5.9% (n = 310,000); active = well fitted inhibition curve with a large enough effect; inconclusive = small, poorly fitted or top-dose-only effect, or another doubt; inactive = no such curve, though single readings can be large or run the other way; note: potency is the fitted concentration of half-maximal effect; % is set by controls: 0 for no effect and ±100 for the full control effect
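Growth was read as firefly luciferase luminescence after a 48 h, 37 C, 5% CO2 exposure of compounds to reporter-bearing P. falciparum cultures (0.1% parasitemia, 2% hematocrit final) in Albumax-supplemented RPMI 1640.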
Pf growth 96h: inhibits malaria parasite growth, 96 h; P. falciparum luciferase reporter growth, 96 h; AID 504834; Potency, µM (titrated, usually from 28.7 µM), for the others: at the top dose activity change, negative = inhibition, usual class: inhibitors; actives 6.9% (n = 320,000); active = well fitted inhibition curve with a large enough effect; inconclusive = small, poorly fitted or top-dose-only effect, or another doubt; inactive = no such curve, though single readings can be large or run the other way; note: potency is the fitted concentration of half-maximal effect; % is set by controls: 0 for no effect and ±100 for the full control effect
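96 h incubation, 37 C, 5% CO2, of luciferase-reporter P. falciparum-infected RBCs (2% hematocrit, 0.05% parasitemia final) with test compounds; endpoint luminescence.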
SARS PLP yeast: SARS-CoV PLP inhibition in yeast; actives 0.19% (n = 330,000); S. cerevisiae expressing SARS-CoV PLpro, growth rescue; Potency, µM (doses to about 32.9 µM), inactives show at the top dose activity, positive = growth rescue, usual class: activators; note: potency is the fitted concentration of half-maximal effect; 0% is about no effect; nearly all actives have a fitted effect of over 55% in size
Cycloheximide cs: counter-screen hit for Shiga toxin inhibitors, cycloheximide | cell reporter, cycloheximide protein synthesis inhibition counterscreen | max response, % | actives 12% (n = 300,000) | AID 2314; in the data active = max response mostly above about 13%, no sharp cut-off; inactive = mostly below about 14%; note: read at 38.3 µM for the half of the compounds with a filed dose; 0% is about no effect
Numbers without * were called inactive; i = inactive; u = inconclusive; x = not tested or not shown; [ ] = remark or other dose. Unless noted, calls come from the whole dose curve.

SMILES | NS1 function inh | Shiga inhibitor | Pf growth 48h | Pf growth 96h | SARS PLP yeast | Cycloheximide cs
COc1cc2ncnc(NCc3ccccc3C)c2cc1OC | -2% | -14 | 15µM* | 13µM* | 1% | -2
Cc1onc(-c2c(F)cccc2Cl)c1C(=O)Nc1cccc(S(=O)(=O)NC2=NCCC2)c1 | x | x | u | 1% | -8% | x
COc1ccc(-c2cc(C(F)(F)F)n3ncc(C(=O)N4CCc5ccccc5C4)c3n2)cc1 | -2% | -5 | 9.3µM* | 25% | 0% | 0
COc1ccc(C(CNc2ccc(S(=O)(=O)N3CCCC3)cc2[N+](=O)[O-])N2CCCC2)cc1 (stereo not drawn) | 5% | 2 | u | 10µM* | 5% | -3
Cc1ccc(-c2cc(C(=O)Nc3ccc(S(=O)(=O)Nc4ncccn4)cc3)c3ccccc3n2)cc1 | 4% | -1 | 10% | u | -18% | 1
Cc1ccc(SCCC(=O)N2CCCC2)cc1 | -3% | 86* | 95% | x | -3% | 43*
C/C(=N\NC(=O)C1CC1)c1cccs1 | 12% | 5 | 6% | -21% | 18% | -3
COCCn1c(C)cc(C(=O)CSc2ccc3ccccc3n2)c1C | 8% | 50* | 84% | x | -10% | 39*
COc1ccc(Br)cc1CNC(=O)CN1C(=O)C(c2ccccc2)Oc2cccnc21 (stereo not drawn) | 5% | 6 | u | 7% | -21% | -5
CSc1ncccc1C(=O)OCC(=O)c1cccs1 | x | -5 | -13% | 17% | -1% | 1
O=C1CN=C(Nc2ccccc2Cl)N1Cc1ccc2c(c1)OCO2 | 24% | 18 | 9% | 49% | 1% | 1
CCOc1ccccc1C(=O)OCC(=O)NCCNC(=O)COC(=O)c1ccccc1OCC | -2% | -12 | -14% | u | 1% | -3
Cc1cccc2cc(C#N)c(NCCNC(=S)NCCCN3CCOCC3)nc12 | 22% | -12 | 10µM* | -17% | -1% | -2
COc1ccc(NC(=O)c2nc[nH]c2C(=O)NCCCCCNC(=O)OC(C)(C)C)cc1 | x | x | 3% | 31% | 5% | x
Cc1ccc(Nc2cccccc2=O)cc1 | -44% | 23 | 190% | x | 2% | 16*
O=C(COC(=O)C1CCC1)Nc1cccc(Cl)c1 | x | x | u | 30% | -2% | x
Cc1oc(-c2cccc(F)c2)nc1CN(Cc1ccccc1)C[C@@H]1CCC(=O)N1 | -33% | -8 | u | 8.3µM* | -1% | -1
c1ccc(-c2nnc(CN3CCC4(CC3)OCCO4)o2)cc1 | 1% | 37 | 28% | u | 1% | 13
Cc1ccc(CNc2ccc(O)cc2)cc1 | -13% | 43 | u | x | -14% | 24
COC(=O)c1ccc(CN2CCCC(CCC(=O)NCc3ccc(C)o3)C2)cc1 (stereo not drawn) | 2% | -29 | u | -8% | -1% | 6
Cc1ccc(C(C)C)c(OCCNC(=S)Nc2cccc3ccccc23)c1 | 5% | 22 | 9.3µM* | u | 4% | 9
COc1ccc(C(=O)/C=C/c2ccccc2)c(O)c1 | -14% | 54* | 34% | 53% | -14% | 70*
COc1ccc2c(CCNC(=O)c3ccco3)c[nH]c2c1 | -8% | 63* | 39% | 9% | -8% | 49*
Cc1ccc2c(c1)-c1[nH]c(=S)ncc1CS2 | x | -4 | -6% | 76% | 7% | -4
O=C(c1ccc(S(=O)(=O)Cc2ccccc2Cl)c([N+](=O)[O-])c1)N1CCOCC1 | -4% | -4 | u | 8% | -2% | -2
SMILES | NS1 function inh | Shiga inhibitor | Pf growth 48h | Pf growth 96h | SARS PLP yeast | Cycloheximide cs
Cc1nc(/N=C(\N)Nc2ccccc2)nc2ccccc12 | -9% | 43 | 59% | -15% | -4% | 16*
O=C(O)COc1ccccc1/C=N/NC(=O)c1ccc2c(c1)OCCO2 | -5% | -9 | 17% | u | -6% | -4
CC1CC(C)CN(CC(O)COCCOc2ccc(Br)cc2)C1 (stereo not drawn) | 7% | -6 | 9.3µM* | u | -8% | 5
Cc1cccc(NC(=O)CNC(=O)c2cccc(S(=O)(=O)NCc3cccs3)c2)c1C | x | x | u | -12% | -4% | x
Cc1ccc(S(=O)(=O)N2CCC(C(=O)OCc3ccc([N+](=O)[O-])cc3)CC2)cc1 | 21% | -14 | 27% | -12% | -5% | 7
CCc1ccc(C(=O)NNC(=O)CCN2CCN(Cc3ccccc3)CC2)cc1 | -1% | 11 | 2.3µM* | 38% | 1% | 9
COc1ccc(/C=C2\SC(=O)N(CCNC(=O)Cn3cnnn3)C2=O)cc1 | -2% | 157* | 208% | x | -13% | 32*
COc1ccc(C(=O)Nn2c(SCC(=O)N3CCC(C)CC3)nc3ccccc3c2=O)cc1 | 9% | 25 | 58% | 2% | -7% | 10
CCN(CC)S(=O)(=O)c1ccc(NC(=O)CO/N=C(\N)c2ccccc2)cc1 | x | x | u | -6% | 2% | x
CCN(CC)Cc1cc(NC2=NS(=O)(=O)c3ccccc32)ccc1OC(=O)c1ccccc1 | 1% | 2 | u | 9.3µM* | 3% | 1
CCS(=O)(=O)N1Cc2ccccc2CC1C(=O)Nc1nnc(C2CC2)s1 (stereo not drawn) | x | 10 | u | -14% | 0% | 14
COc1ccc(S(=O)(=O)N(C)CC(=O)NCc2ccccc2)cc1OC | -1% | -1 | -8% | 43% | 0% | -1
COc1ccc(Cl)cc1C(=O)O/N=C(\N)c1ccc(Cl)cc1 | -39% | 6 | -26% | u | -99% | 8
COC(=O)c1ccc(Cn2nnc3ccccc32)cc1 | -46% | 2 | u | 35% | 0% | -3
COc1ccc(CNn2c(C)nc3ccccc3c2=O)cc1 | -49% | 23 | 2% | -2% | 9% | 2
CCN(CC)CCCNC(=O)c1[nH]c2ccccc2c1Sc1ccc(Cl)cc1 | 2% | -7 | 13µM* | 13µM* | -1% | 1
Cc1ccc2cc(CCNC(=O)c3cccc([N+](=O)[O-])c3)c(=O)[nH]c2c1C | 2% | -9 | -1% | u | 1% | -2
O=C(Nc1ccc(OCC(F)(F)C(F)F)c(C(F)(F)F)c1)c1ccccc1O | -48% | 52* | 2.1µM* | 3.7µM* | -38% | 21*
CC(=O)c1cccc(NC(=O)N2CCCC2C(=O)Nc2cccc(C)c2C)c1 (stereo not drawn) | -1% | -19 | 3% | 2.9µM* | 3% | -9
